Targets with a hit are over-represented here; the source holds about 7,900 in all. About 0.6% of all pairs of compound and target were hits. A number with no mark means an inactive call.

This passage reports log2 fold change results from the supplement of paper PMC10849652.

Sequence of UniProt P60842 (P60842 whole entry, looked up): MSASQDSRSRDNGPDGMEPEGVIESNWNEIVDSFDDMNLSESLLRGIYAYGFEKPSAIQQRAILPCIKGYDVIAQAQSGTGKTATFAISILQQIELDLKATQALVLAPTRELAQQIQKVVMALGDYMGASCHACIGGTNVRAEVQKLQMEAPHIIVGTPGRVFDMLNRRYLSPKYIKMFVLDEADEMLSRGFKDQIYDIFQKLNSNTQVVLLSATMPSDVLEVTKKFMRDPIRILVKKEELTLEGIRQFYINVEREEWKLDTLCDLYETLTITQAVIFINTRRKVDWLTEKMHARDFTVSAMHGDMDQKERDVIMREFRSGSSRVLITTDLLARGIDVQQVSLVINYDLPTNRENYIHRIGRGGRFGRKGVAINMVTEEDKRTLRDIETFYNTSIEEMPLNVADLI
Sequence of UniProt Q16643 (Q16643 whole entry, looked up): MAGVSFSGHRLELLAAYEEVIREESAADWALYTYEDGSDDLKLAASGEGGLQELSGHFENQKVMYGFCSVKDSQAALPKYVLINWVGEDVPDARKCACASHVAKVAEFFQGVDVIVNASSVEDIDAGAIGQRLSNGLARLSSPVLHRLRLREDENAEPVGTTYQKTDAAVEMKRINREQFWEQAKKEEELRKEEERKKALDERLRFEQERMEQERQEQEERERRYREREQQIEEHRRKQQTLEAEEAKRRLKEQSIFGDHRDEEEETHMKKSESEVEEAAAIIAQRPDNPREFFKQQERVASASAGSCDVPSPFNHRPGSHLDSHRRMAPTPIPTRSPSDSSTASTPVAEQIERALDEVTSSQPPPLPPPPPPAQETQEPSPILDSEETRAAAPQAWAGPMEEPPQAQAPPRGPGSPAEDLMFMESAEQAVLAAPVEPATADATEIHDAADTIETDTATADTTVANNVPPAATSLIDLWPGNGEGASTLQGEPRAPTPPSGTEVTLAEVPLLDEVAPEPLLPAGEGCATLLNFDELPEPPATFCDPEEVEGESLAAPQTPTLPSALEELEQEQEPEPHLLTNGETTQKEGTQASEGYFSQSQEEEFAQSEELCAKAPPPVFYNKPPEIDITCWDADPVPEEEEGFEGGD
Sequence of UniProt Q96GQ7 (Q96GQ7 whole entry, looked up): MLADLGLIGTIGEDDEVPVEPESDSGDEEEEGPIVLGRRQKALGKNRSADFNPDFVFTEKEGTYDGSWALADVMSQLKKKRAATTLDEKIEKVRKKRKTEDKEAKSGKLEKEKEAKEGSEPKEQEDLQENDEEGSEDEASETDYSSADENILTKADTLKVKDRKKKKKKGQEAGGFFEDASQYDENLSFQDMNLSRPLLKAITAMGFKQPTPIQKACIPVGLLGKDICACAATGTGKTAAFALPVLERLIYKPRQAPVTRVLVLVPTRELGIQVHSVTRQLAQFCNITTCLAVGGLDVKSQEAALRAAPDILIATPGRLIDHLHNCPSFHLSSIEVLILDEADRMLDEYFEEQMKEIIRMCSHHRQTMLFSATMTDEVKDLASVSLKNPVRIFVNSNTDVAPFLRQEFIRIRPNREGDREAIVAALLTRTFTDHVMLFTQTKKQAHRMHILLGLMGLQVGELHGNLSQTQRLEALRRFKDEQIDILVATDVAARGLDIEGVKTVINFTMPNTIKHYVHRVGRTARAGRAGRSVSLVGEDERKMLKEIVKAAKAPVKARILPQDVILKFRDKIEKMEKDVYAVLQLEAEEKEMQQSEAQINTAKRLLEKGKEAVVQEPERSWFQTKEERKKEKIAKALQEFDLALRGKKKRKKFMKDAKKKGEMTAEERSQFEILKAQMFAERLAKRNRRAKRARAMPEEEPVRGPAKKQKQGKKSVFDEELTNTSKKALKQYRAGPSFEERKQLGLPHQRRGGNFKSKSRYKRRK
Sequence of UniProt P32519 (P32519 whole entry, looked up): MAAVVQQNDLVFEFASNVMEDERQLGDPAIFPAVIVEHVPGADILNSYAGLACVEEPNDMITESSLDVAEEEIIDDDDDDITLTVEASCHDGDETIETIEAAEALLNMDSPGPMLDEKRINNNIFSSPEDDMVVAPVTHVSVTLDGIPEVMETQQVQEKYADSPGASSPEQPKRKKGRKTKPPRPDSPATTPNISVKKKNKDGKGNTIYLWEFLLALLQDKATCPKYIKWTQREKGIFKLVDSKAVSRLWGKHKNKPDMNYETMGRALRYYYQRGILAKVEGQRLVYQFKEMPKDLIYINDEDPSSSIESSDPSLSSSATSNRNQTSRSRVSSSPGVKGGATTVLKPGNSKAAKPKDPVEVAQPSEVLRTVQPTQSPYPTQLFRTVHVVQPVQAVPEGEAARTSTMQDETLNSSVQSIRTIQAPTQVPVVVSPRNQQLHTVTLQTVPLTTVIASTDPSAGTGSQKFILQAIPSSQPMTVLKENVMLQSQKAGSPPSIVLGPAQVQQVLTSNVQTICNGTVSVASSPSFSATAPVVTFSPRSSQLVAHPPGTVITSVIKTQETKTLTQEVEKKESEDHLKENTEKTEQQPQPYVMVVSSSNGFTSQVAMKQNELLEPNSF
Sequence of UniProt P50570 (P50570 whole entry, looked up): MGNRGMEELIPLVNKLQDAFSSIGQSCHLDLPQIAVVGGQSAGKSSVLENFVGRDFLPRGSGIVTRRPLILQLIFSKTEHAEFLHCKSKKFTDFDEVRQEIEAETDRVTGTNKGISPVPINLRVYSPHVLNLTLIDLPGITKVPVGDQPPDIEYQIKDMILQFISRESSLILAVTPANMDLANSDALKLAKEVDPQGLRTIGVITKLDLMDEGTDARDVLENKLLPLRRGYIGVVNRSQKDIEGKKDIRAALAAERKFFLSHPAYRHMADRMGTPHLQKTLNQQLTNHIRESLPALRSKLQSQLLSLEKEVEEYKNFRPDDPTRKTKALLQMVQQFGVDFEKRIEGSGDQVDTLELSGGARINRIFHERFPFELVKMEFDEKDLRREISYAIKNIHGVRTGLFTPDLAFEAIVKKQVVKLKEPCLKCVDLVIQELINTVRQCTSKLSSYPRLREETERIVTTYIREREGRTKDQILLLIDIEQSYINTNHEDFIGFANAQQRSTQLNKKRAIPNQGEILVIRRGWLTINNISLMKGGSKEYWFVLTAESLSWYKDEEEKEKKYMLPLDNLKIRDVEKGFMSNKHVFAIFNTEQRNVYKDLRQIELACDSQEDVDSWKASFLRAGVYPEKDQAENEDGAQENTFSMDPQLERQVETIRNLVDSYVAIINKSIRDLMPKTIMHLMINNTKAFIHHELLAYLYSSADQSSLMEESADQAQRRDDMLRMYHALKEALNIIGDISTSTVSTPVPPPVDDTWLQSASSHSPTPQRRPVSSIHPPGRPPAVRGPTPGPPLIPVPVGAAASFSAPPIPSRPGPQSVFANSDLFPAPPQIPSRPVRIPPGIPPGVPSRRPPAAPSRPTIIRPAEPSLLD
Sequence of UniProt Q6P1L5 (Q6P1L5 whole entry, looked up): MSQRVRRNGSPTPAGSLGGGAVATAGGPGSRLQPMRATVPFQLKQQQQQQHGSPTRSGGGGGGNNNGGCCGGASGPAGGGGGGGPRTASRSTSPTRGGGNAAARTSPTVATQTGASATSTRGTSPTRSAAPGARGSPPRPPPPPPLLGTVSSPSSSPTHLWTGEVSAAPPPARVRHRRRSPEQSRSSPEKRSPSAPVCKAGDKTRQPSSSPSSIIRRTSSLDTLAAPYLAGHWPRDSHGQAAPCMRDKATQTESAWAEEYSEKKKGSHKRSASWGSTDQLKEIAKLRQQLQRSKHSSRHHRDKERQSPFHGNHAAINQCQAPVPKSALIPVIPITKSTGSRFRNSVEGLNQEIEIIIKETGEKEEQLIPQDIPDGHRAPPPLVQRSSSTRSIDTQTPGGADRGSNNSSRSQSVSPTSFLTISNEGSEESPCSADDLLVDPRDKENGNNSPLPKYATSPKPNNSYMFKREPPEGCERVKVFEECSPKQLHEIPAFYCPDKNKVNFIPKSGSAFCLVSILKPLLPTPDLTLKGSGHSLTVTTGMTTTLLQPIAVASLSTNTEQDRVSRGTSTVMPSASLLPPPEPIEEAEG
Sequence of UniProt O75822 (O75822 whole entry, looked up): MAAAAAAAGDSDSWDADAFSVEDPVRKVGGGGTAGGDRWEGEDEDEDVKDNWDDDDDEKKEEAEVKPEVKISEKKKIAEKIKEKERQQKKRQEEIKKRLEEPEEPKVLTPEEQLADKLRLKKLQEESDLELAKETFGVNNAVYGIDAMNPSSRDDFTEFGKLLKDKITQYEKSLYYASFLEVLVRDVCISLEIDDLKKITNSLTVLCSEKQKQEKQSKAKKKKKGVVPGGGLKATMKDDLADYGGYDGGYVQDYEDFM
Sequence of UniProt Q01780 (Q01780 whole entry, looked up): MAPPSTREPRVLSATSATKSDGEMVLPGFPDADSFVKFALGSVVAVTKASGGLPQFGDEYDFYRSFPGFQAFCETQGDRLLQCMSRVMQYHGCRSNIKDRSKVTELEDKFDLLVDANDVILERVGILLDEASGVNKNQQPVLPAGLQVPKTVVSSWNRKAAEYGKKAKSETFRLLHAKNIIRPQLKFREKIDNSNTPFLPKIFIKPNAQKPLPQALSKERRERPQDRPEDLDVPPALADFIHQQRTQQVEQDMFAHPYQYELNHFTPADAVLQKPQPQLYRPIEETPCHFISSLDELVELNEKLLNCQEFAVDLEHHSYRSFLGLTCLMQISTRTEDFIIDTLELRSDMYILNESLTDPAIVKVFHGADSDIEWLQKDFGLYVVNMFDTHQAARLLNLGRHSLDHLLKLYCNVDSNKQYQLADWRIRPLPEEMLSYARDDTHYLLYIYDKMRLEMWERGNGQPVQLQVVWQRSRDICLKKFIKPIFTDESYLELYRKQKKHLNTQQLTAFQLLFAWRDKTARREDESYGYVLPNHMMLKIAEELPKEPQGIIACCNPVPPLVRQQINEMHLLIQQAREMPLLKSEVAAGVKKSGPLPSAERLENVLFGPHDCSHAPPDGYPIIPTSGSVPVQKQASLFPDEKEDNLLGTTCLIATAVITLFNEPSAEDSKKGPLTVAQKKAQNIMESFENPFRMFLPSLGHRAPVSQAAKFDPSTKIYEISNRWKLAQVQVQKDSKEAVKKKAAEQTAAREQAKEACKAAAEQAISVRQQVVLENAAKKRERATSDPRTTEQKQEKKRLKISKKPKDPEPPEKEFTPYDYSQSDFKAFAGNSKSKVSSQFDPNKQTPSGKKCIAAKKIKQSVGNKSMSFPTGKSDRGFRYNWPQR

Compound in one assay: CC(C)(C)Cn1c(N)nc2ccc(-c3[nH]c(C(C)(C)C)nc3-c3ccc(F)cc3)nc21 [ralimetinib]
Put plainly: log2 fold change, soluble protein after heating vs DMSO (PISA); higher = thermal stabilisation; K562 cells, 10 uM, 30 min; active = over 0.2 and 3.5 SD of the protein, either way, in both replicates (recomputed). Summed up:
(§1)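 Thermal stability values are relative to control samples and come from duplicates. They are expressed as log2 fold changes. For measurement, K562 cells (2×10^6 cells/mL) received 10 μM compound for 30 min, and aliquots were heated for 3 min over 48°C-58°C, pooled, and extracted at 4°C in PBS with 0.5% NP-40. Soluble protein, the supernatant after 21,000xg for 90 min, was quantified by TMTpro 16plex LC-MS/MS with equalised channel sums.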
As to DDX27 (UniProt Q96GQ7), the log2 fold change was 0.04.

Consider EED, A0A5F9ZI63, for which the log2 fold change is 0.042.

Take ELF1 (UniProt P32519): the log2 fold change is 0.186.

For the target DNM2 (UniProt P50570), the log2 fold change was -0.02.

In the case of EXOSC10 (UniProt Q01780), the log2 fold change is -0.261.

On to FAM117B (UniProt Q6P1L5), for which the log2 fold change is -0.177.

With DBN1 isoform 3 (UniProt Q16643), the log2 fold change is 0.072.

EIF4A1 (UniProt P60842): the log2 fold change is 0.026.

Turning to FAM241A (UniProt Q8N8J7), the log2 fold change was -0.019.

Compound in a further assay: CC(C)(O)CC(=O)NCCn1ccc2ncnc(Nc3ccc(Oc4cccc(C(F)(F)F)c4)c(Cl)c3)c21
The description is as above. Summed up: as §1
As for EIF2AK3 (UniProt Q9NZJ5), the log2 fold change was -0.322.

As for DCUN1D1 (UniProt Q96GG9), the log2 fold change is -0.002.

Turning to EIF3J isoform 2 (UniProt O75822), the log2 fold change was -0.05.

Take DCAF10 (UniProt Q5QP82): the log2 fold change is -0.041.

Turning to DENND10 (UniProt Q8TCE6), the log2 fold change is -0.025.

In the case of EIF2AK1 (UniProt Q9BQI3), the log2 fold change is 0.056.

As for FAM3A (UniProt P98173), the log2 fold change is -0.028.

With ELOVL5 isoform 2 (UniProt Q9NYP7), the log2 fold change is -0.272.

With DEGS1 (UniProt O15121), the log2 fold change is 0.013.

Take DHCR7 (UniProt Q9UBM7): the log2 fold change is 0.067.

Turning to EIF3J (UniProt O75822), the log2 fold change is -0.031.

E2F4 (UniProt Q16254): the log2 fold change was -0.072.

In the case of DOHH (UniProt Q9BU89), the log2 fold change is 0.244.

As to ERLIN2 (UniProt O94905), the log2 fold change was 0.

For DPYSL2 (UniProt Q16555), the log2 fold change was 0.092.

Regarding ELAC1 (UniProt Q9H777), the log2 fold change was 0.027.

Regarding EEF1A1 (UniProt P68104), the log2 fold change was -0.052.

For the target EHBP1L1 (UniProt Q8N3D4), the log2 fold change was -0.001.

In the case of EXOC8 (UniProt Q8IYI6), the log2 fold change is -0.128.

On to DYNC1I2 isoform 2 (UniProt Q13409), for which the log2 fold change is -0.133.

For the target DTWD1 (UniProt Q8N5C7), the log2 fold change is -0.022.

As to ERCC6 (UniProt Q03468), the log2 fold change was -0.094.

As to CUX1 isoform 3 (UniProt P39880), the log2 fold change is -0.047.

For the target ELOVL7 (UniProt A1L3X0), the log2 fold change was -0.177.

For DUS3L (UniProt Q96G46), the log2 fold change was -0.043.

Regarding EIF2S3 (UniProt P41091), the log2 fold change was 0.05.

For the target EGR1 (UniProt P18146), the log2 fold change is 0.044.

For DDX27 (UniProt Q96GQ7), the log2 fold change was 0.106.

As to EED, A0A5F9ZI63, the log2 fold change is 0.053.

For the target ELF1 (UniProt P32519), the log2 fold change was -0.567 (active).

In the case of EZH2 isoform 2 (UniProt Q15910), the log2 fold change was -0.041.

Regarding DNM2 (UniProt P50570), the log2 fold change is -0.081.

In the case of EXOSC10 (UniProt Q01780), the log2 fold change is -0.01.

Turning to FAM117B (UniProt Q6P1L5), the log2 fold change is -0.255.

Take DBN1 isoform 3 (UniProt Q16643): the log2 fold change is 0.151.

With EIF4A1 (UniProt P60842), the log2 fold change was -0.151.
